High-throughput results from PubChem BioAssay.
Tau fibril ThT – inhibitors of human tau fibril formation, thioflavin T binding; recombinant tau K18 P301L, heparin-induced fibrillization, ThT fluorescence; Potency, µM (titrated, usually from 57.4 µM), for the others: at the highest dose activity, negative = inhibition, usual class: inhibitors; 270,000 tested, 2.1% active; AID 1460; note: nearly all actives have a fitted effect of over 55% in size
Target sequence (P10636 561-689 P618L limits assumed): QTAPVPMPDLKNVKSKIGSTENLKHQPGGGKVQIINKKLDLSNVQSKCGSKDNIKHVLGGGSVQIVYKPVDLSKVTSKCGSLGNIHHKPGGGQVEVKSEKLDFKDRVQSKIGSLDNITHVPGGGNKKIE
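Heparin-induced fibrillization of the P301L-mutant K18 repeat-domain fragment of human tau was followed by ThT binding in quantitative high-throughput format.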
TR SRC2 fluor cs – alters Texas Red total fluorescence, flagging assay interference. Potency, µM (titrated, usually from 106 µM), without a hit: at the highest dose fluorescence change, negative = quenching. TRb/SRC2 Texas Red total fluorescence interference. 280,000 tested, 0.29% active. AID 1479; active = well fitted curve in either direction with a large enough effect; inconclusive = small, poorly fitted or top-dose-only effect
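Human TRb ligand-binding domain at 0.6 uM with 20 nM Texas Red SRC2 peptide in Tris buffer containing 1 uM T3 and 5% DMSO, incubated with compound 5 h at ambient temperature. Total fluorescence (555/632 nm) calculated as parallel + 2 × perpendicular.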
Tau FP inhib – blocks human tau fibril formation measured by polarization | 280,000 tested, 0.39% active | K18 P301L tau heparin fibrillization, Alexa594 FP, 6 h | Potency, µM (series often up to 57.7 µM), inactives show at the top dose activity, negative = inhibition, usual class: inhibitors; note: nearly all actives have a fitted effect of over 55% in size
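Human tau K18 […] P301L fragment, 15 uM unlabeled plus 0.24 uM Alexa 594-labeled tau (final), with compound and 20 uM heparin in 100 mM sodium acetate pH 7; 6 hr at 37 C, then Alexa 594 FP read.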
GoLoco inh red – inhibitors of human Gai1-RGS12 GoLoco interaction (red fluorophore). Gai1:RGS12 GoLoco peptide FP, rhodamine, 10 min. Potency, µM (series often up to 61.6 µM), without a hit: at the top dose activity, negative = inhibition, most hits filed as inhibitors. 230,000 tested, 0.44% active; active = well fitted inhibition curve with a large enough effect, not every such curve was filed as active; inactive = no such curve, though single readings can be large or run the other way; note: nearly all actives have a fitted effect of over 30% in size
TRb-SRC2 inh – disrupts binding of human TR beta to SRC2 | TRbeta-SRC2 peptide binding, fluorescence polarization; receptor liganded with 1 µM T3 | 280,000 tested, 0.065% active | Potency, µM (series often up to 106 µM), for the others: at the top dose activity change, negative = inhibition, most hits filed as inhibitors | P10828 | AID 1469;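 note: plate controls were bound peptide for no effect and peptide without receptor for full effect; nearly all actives have a fitted effect of over 50% in size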
Target sequence (P10828 whole entry, looked up): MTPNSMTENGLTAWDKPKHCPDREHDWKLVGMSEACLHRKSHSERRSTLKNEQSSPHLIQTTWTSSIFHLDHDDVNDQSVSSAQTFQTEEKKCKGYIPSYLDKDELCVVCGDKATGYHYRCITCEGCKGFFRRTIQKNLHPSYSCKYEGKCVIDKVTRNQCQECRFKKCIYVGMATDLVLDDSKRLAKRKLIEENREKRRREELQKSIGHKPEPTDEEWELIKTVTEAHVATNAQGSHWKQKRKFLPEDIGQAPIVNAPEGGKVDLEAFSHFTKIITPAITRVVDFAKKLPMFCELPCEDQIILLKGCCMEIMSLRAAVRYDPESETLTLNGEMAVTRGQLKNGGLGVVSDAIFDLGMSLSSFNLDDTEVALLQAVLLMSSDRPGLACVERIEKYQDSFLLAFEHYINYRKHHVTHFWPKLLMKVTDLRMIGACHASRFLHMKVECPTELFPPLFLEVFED
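A fluorescence polarization screen tested compounds at multiple concentrations against complex formation between 0.6 uM TRb ligand-binding domain and 20 nM Texas Red SRC2 peptide, with 1 uM T3 present; readout after 5 hr.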
Tau fluor counter – counter-screen for tau fibril formation inhibitors. Potency, µM (highest dose often 57.7 µM), for inactives: at the top dose activity change, negative = decrease. tau K18 P301L Alexa594 fluorescence, heparin fibrillization. 280,000 tested, 0.93% active; note: nearly all actives have a fitted effect of over 55% in size
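Human tau K18 P301L (15 uM unlabeled, 0.24 uM Alexa 594-labeled) in 100 mM sodium acetate pH 7 with 20 uM heparin, 6 hr at 37 C. ThT 30 uM added, 1 hr ambient; Alexa 594 FP and total fluorescence read at 555/632 nm.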
The depositor's hits bear a star; ? = inconclusive; · = no result shown; ! = repeats disagree; [ ] = remark or other dose. Rows were chosen to be rich in hits. Some 3.1% of all compounds tested hit in one or more screens of this group. Unless noted, calls come from the whole dose curve; as a rule, active = well fitted curve in the direction sought with a large enough effect; inconclusive = small, poorly fitted or top-dose-only effect, or another doubt; inactive = no such curve, though single readings can be large; an effect the other way counts as inactive or inconclusive. Unless noted, % is set by controls: 0 for no effect and ±100 for the full control effect; potency is the fitted concentration of half-maximal effect.

SMILES	Tau fibril ThT	TR SRC2 fluor cs	Tau FP inhib	GoLoco inh red	TRb-SRC2 inh	Tau fluor counter
O=[N+]([O-])c1cccc(N/N=C/c2cccc(O)c2O)c1	7.94µM*	-12.3%	5.2%	11.3%	-5.7%	15.8µM*[quencher]
Oc1ccc(/C=N/Nc2nc(-c3ccc(Cl)cc3)cc(C(F)(F)F)n2)cc1	17.8µM*	-4.5%	?	-5.3%	4.0%	25.1µM*[quencher]
CCCN=C(C)C1=C(O)c2ccccc2C1=O	2.5%	-6.5%	0.4%	-10.0%	-1.6%	-7.3%
O=C(NN1C(=O)/C(=C/C=C/c2ccccc2)SC1=S)c1ccncc1	11.2µM*	0.4%	-10.7%	104.3%	-0.6%	?
COc1ccc(-c2nc(SCC(=O)Nc3ccc4c(c3)OCO4)c(-c3ccccc3)[nH]2)cc1	-0.4%	-3.6%	?	·	-1.9%	14.1µM*[quencher]
N#C/C(=C\c1ccc(O)c(O)c1)C(=O)NCCCCc1ccccc1	15.8µM*	-4.5%	1.7%	-0.6%	0.5%	14.1µM*[quencher]
Cc1ccc(C)c(NC(=O)C(Cc2ccccc2)N2Cc3ccccc3C2=O)c1 (stereo not drawn)	-12.6%	126µM*[quencher]	2.3%	·	-21.3%	-8.7%
Nc1cccc(Nc2ccccc2)c1	?	5.9%	6.4%	15.1%	5.4%	?
O=C1CCCC(O)=C1N=Nc1c(Cl)cc(Cl)cc1Cl	?	44.7µM*[fluorescent]	-12.6%	-14.1%	28.2µM*	-6.0%
COc1cc(OC)c2c(C)c(CC(=O)N3CCCCC3)c(=O)oc2c1	-8.3%	-21.6%	-9.4%	·	-0.6%	-11.9%
CN(C)c1ccc(/C=N/Nc2ccc(-n3ccnc3)nn2)cc1	5.01µM*	-3.3%	-9.4%	-12.4%	4.2%	?
CCc1ccc2c(c1)/C(=C/C(=O)c1cccs1)C(=O)N2	?	0.1%	6.7%	3.9%	-2.5%	-27.8%
CC(C)CC(=O)Nc1ccc2c(c1)oc1ccccc12	-12.7%	-3.5%	-1.2%	4.7%	-0.8%	-12.3%
O=[N+]([O-])c1cc(-c2ccc(/C=N/c3nc4ccccn4c3-c3ccco3)o2)ccc1Cl	11.2µM*	3.1%	?	0.7%	-26.6%	25.1µM*[quencher]
CCCCC/C=C\C/C=C\C/C=C\CCCCC(N)=O	-2.2%	-0.3%	5.5%	3.1%	3.3%	-2.7%
CCOC(=O)c1nn(-c2ccccc2)c(=O)cc1SC1CCCCC1	-5.2%	-2.4%	2.4%	-0.6%	4.5%	-4.7%
COc1ccc(C2C(C#N)=C(C)NC3=C2C(=O)c2ccccc23)cc1 (stereo not drawn)	?	-6.8%	-10.7%	10.8%	3.4%	-26.0%
COc1ccc(-c2csc(NC3=NCCCCC3)n2)cc1	?	-3.0%	18.6%	8.5%	-0.9%	-26.7%
CC(C)(C)OC(=O)CNC(=O)c1[nH]cnc1C(=O)Nc1ccc(CNC(=O)OC(C)(C)C)cc1	14.5%	-2.5%	?	1.0%	-4.9%	?
COc1ccc(NC(=O)/C(C#N)=C\c2ccc(OCc3ccc(C(=O)O)cc3)c(OC)c2)cc1	3.98µM*	1.7%	-16.4%	15.8%	7.4%	-20.7%
COc1ccc(N2C(=O)C(Cl)=C(N3CCCC(C)C3)C2=O)cc1 (stereo not drawn)	15.8µM*	1.2%	28.2µM*	-2.2%	8.4%	?
COc1ccc(/C=N/Nc2ncc(-c3ccccc3)cn2)c(OC)c1	?	-3.5%	-3.8%	3.7%	1.1%	-18.9%
COc1ccccc1N1CCN(CC(O)COc2c(OC)cccc2OC)CC1 (stereo not drawn)	20µM*	-1.2%	?	·	-0.8%	?
C=CCNC(=S)N1CCOCC1	3.9%	-0.9%	?	15.4%	0.6%	10.6%
CC(=O)Nc1ccc(NC(=O)Nc2ccc3c(c2)N(C)C(=O)CS3)cc1	-14.2%	0.9%	2.6%	32.9%	1.7%	-19.5%
SMILES	Tau fibril ThT	TR SRC2 fluor cs	Tau FP inhib	GoLoco inh red	TRb-SRC2 inh	Tau fluor counter
COc1ccc(N2CCN(C(=O)CSc3c4c(nc5ccc(Cl)cc35)CCCC4)CC2)cc1	14.1µM*	-1.4%	-5.0%	·	-1.5%	?
COc1ccccc1Oc1ccc(N/C=C/C(=O)c2ccco2)cc1	?	-2.5%	7.7%	111.4%	1.1%	?
Cc1cccc(N=N/C(=C\O)C(=O)c2cccs2)c1	28.2µM*	-5.0%	-7.0%	9.2%	-2.1%	-17.2%
Cc1ccccc1NC(=O)c1c(NC(=O)C(F)(F)F)sc2c1CCCCC2	?	2.0%	?	·	-11.9%	?
CC(=O)c1c(C)[nH]c(C(=O)NCCc2ccc(Cl)cc2)c1C	-0.6%	-0.6%	-2.3%	11.2%	-3.4%	-5.5%
Oc1ccc(/C(Cc2ccccn2)=N\Nc2ccccc2)c(O)c1	?	-3.5%	1.7%	0.2%	0.3%	11.2µM*[quencher]
NC1(C(=O)O)CCC1	?	0.7%	6.2%	2.7%	2.4%	-19.5%
CC(=O)Nc1ccc(NC(=O)C(c2ccccc2)N2Cc3ccccc3C2=O)cc1 (stereo not drawn)	0.4%	100µM*[quencher]	1.3%	·	-17.0%	-12.0%
Cc1cc(=O)n2[nH]c(N)c(N=Nc3ccccc3F)c2n1	11.2µM*	-7.2%	10.3%	-5.8%	1.9%	-5.1%
O=C1Nc2ccc3sc4ccccc4c3c2C1=O	4.47µM*	-7.3%	4.3%	18.1%	5.0%	?
Cc1nn(CCCC(=O)Nc2ccccc2C(F)(F)F)c(=O)c2nn(-c3ccccc3)c(C)c12	5.6%	1.4%	-8.6%	·	-0.6%	-2.5%
COc1ccc(CNc2ncnc3onc(-c4ccc(F)cc4)c23)cc1	-4.9%	-3.6%	-7.7%	·	3.4%	-25.9%
CCN(CC)c1ccc(C=Nc2ccc(C#N)cc2)c(O)c1	?	-2.3%	-1.7%	41.4%	-5.3%	-3.3%
CCCn1ncc(CN2CCC(CO)(Cc3ccc(OC)cc3)CC2)c1C	-1.9%	-1.8%	10.7%	-2.8%	-4.4%	6.2%
CCOC1=C/C(=C/c2c(N)n3nc(-c4ccccc4)sc3nc2=O)C=CC1=O	8.91µM*	-9.6%	-5.2%	38.8%	1.3%	?
C=CCn1c(CSc2nnc(-c3ccccc3)n2C)n[nH]c1=S	-7.2%	-9.0%	3.0%	5.1%	-4.3%	-3.0%
Cc1nc2ncnn2c(C)c1CCC(=O)NCc1cccc(Cl)c1	4.4%	-5.8%	5.8%	·	-1.2%	2.2%
COc1ccc(NC(=O)CCCN2C(=O)/C(=C\c3ccco3)SC2=S)cc1	15.8µM*	?	?	61.9%	?	?
